Screening data: PubChem, National Center for Advancing Translational Sciences (NCATS)
RE007 growth inh – qHTS Assay for Inhibitors of the HIV-1 protein Vpr; AID 651644, 2012; 360,000 compounds, 0.21% hits; S. pombe RE007 Vpr strain, BacTiter-Glo ATP luminescence, 24 h; Potency, µM (top dose mostly 92.2 µM), for the others: at the top dose activity change, negative = less growth, usual class: inhibitors; active means well fitted falling curve with a large enough effect; inconclusive means small, poorly fitted or top-dose-only effect; inactive means no such curve, though single readings can be large or run the other way; further: nearly all actives have a fitted effect of over 50% in size
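Fission yeast strain RE007, carrying one chromosomally integrated HIV-1 vpr copy, was seeded at OD 0.01 in PMG+AL medium with 23 nL pinned compound. After 24 h at 30 °C and 99% humidity, viability was read by BacTiter-Glo luminescence.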
Giardia FBPA inh – qHTS Assay for Inhibitors of Fructose-1,6-bisphosphate Aldolase from Giardia Lamblia; purified Giardia FBPA; Potency, µM (titrated, usually from 59.6 µM), without a hit: at the top dose activity, negative = inhibition, actives largely listed as inhibitors; 290,000 compounds, 0.71% hits; AID 2451, 2010; further: nearly all actives have a fitted effect of over 55% in size
Target sequence (A8B2U2 whole entry, looked up): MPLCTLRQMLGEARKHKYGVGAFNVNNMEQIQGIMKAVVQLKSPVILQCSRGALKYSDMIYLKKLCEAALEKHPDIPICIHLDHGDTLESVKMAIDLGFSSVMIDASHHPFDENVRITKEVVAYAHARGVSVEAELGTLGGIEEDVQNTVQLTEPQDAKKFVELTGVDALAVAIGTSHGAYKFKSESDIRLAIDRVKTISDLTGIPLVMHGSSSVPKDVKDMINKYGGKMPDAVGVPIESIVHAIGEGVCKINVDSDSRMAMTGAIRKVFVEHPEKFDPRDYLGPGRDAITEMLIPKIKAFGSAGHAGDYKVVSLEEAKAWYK
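40 nM FBPA preincubated 10 min at RT with compound (up to 57.5 uM final), then substrate plus GAPDH/TPI/NAD/arsenate coupling and diaphorase/resazurin added. Fluorescence read after 20 min at RT, 525/598 nm.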
AmpC detergent – qHTS Inhibitors of AmpC Beta-Lactamase (assay with detergent); P00811; AmpC hydrolysis of nitrocefin, absorbance 480 nm, 0.01% Triton; Potency, µM (doses to about 114 µM), without a hit: at the highest dose activity change, negative = inhibition, most hits filed as inhibitors; 370,000 compounds, 0.041% hits; AID 485294, 2010;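 further: 0% = no-compound wells and -100% = no-enzyme wells; nearly all actives have a fitted effect of over 25% in size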
Target sequence (P00811 whole entry, looked up): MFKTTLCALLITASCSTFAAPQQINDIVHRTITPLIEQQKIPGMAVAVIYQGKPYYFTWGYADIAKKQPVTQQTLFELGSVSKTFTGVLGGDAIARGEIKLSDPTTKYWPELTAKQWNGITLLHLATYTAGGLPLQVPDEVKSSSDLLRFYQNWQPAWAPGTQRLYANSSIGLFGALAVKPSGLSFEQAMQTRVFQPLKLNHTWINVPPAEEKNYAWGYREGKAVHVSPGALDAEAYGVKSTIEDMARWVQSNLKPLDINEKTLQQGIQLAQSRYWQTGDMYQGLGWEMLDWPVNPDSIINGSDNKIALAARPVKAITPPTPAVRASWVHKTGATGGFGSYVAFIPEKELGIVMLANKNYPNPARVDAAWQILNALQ
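20 mM phosphate pH 7.0 + 0.01% (detergent screen) or 0.0001% Triton X-100; 5.3 nM AmpC reagent; cpd preinc 15 min RT; nitrocefin (800 uM stock) to start; A480 q20 s × 4 min; Activity was normalised to no-enzyme and no-compound control wells.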
Sm TGR block – qHTS Assay for the Inhibitors of Schistosoma Mansoni Peroxiredoxins; 360,000 compounds, 3% hits; purified TGR, DTNB reduction, TNB absorbance 405 nm; AID 485364, 2010; Potency, µM (doses to about 114 µM), for inactives: at the top dose activity change, negative = inhibition, most hits filed as inhibitors; Schistosoma mansoni thioredoxin glutathione reductase (TGR), Q962Y6; further: nearly all actives have a fitted effect of over 60% in size
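Kinetic colorimetric format: TGR-catalysed, NADPH-driven DTNB reduction monitored via TNB absorbance. Enzyme dispensed at 20 nM; compound exposure 15 min at room temperature before reaction start.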
AmpC inh no detg – qHTS Inhibitors of AmpC Beta-Lactamase (assay without detergent) | P00811 | AmpC nitrocefin hydrolysis, absorbance 480 nm, 0.0001% Triton | Potency, µM (series often up to 57.1 µM), for the others: top-dose activity change, negative = inhibition, usual class: inhibitors | 330,000 compounds, 0.52% hits;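 further: plate controls were no compound for no effect and no enzyme for full effect; nearly all actives have a fitted effect of over 20% in size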
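AmpC (5.3 nM in the dispensed reagent) in 20 mM phosphate pH 7.0 with 0.01% (detergent screen) or 0.0001% Triton X-100 was preincubated with compounds for 15 min at room temperature. Nitrocefin was then added from an 800 uM solution, and hydrolysis was followed at 480 nm.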
Starred values were filed as active, the others as inactive; u = inconclusive; x = not tested or not shown; [ ] = dose if it differs, or a comment. Shown are actives, neighbours in structure and some others; about 3.4% of the full set was active somewhere. Unless noted, the call rests on the fitted dose curve; in most records, active means well fitted curve in the direction sought with a large enough effect; inconclusive means small, poorly fitted or top-dose-only effect, or another doubt; inactive means no such curve, though single readings can be large; an effect the other way counts as inactive or inconclusive. Unless noted, on the % scale 0 is the no-effect control and ±100 the full control effect; potency means the concentration at half of the fitted maximal effect.

SMILES | RE007 growth inh | Giardia FBPA inh | AmpC detergent | Sm TGR block | AmpC inh no detg
CCCOc1ccc(N2C(=O)CC(N3CCN(S(=O)(=O)c4ccccc4)CC3)C2=O)cc1 (centres undefined) | -1%[3.69 µM] | 3% | -12% | -6% | 97%
Nc1c(C(=O)NCc2ccco2)c2nc3ccccc3nc2n1CCN1CCOCC1 | 0% | -24% | 4% | 25µM* | 110%
COCCn1c(=S)[nH]c2cc(C(=O)N3CCN(c4cccc(Cl)c4)CC3)ccc2c1=O | 1% | 1% | 2% | -2% | -1%
CC(C)NC(=O)[C@H](CSCc1ccccc1)N1Cc2ccccc2C1=O | 0% | 6% | u | -1% | 1%
CC(C)(C)OC(=O)NNC(=S)NC1CCCCC1 | 1% | 0% | u | -1% | -4%[2.29 µM]
CC/C=C\C/C=C\C/C=C\CCCCCCCCCCCC(=O)O | x | 6% | x | x | x
O=C(N/N=C/c1c[nH]c2ccccc12)c1cc(Cl)ccc1O | -1% | 9% | -9% | -35% | 16µM*
CN(C)CC(=O)c1ccc(-c2ccccc2)cc1 | -17% | -3% | -9% | u | -9%
CC(C)(C)NC(=O)COC(=O)Cc1ccc(Cl)cc1 | 7% | 4% | -1% | 4% | 3%
COc1ccc(-c2c(C#Cc3ccsc3)c3cc(-c4ccc5cc[nH]c5c4)ccc3n2C)cc1 | 3% | x | x | x | -24%
Cc1cc(NC(=O)COC(=O)c2cc([N+](=O)[O-])ccc2N2CCOCC2)ccc1Br | -9% | x | u | 6% | 32µM*
Cc1csc(NC(=O)c2ccccc2)n1 | u | -13% | -15% | -29% | -16%
O=C(O)c1ccccc1SSc1ccccc1C(=O)O | -5% | -5% | -5% | -2% | -13%
COc1cc(C(C[N+](=O)[O-])c2c(C)[nH]c3ccccc23)ccc1O (centres undefined) | -18% | -20% | -13% | u | -33%
CCOC(=O)C1(C)/C(=N/Nc2ccc(Cl)cc2)C(=O)C(=O)N1c1ccccc1 (centres undefined) | 6% | -3% | -1% | 50µM* | -34%
COc1ccc(/C=C/c2nc(C#N)c(NCc3ccc(C)cc3)o2)cc1OC | x | x | 3% | -5% | x
CN(C)S(=O)(=O)c1ccc(N2CCCC2)c(C(=O)NNC(=O)c2ccc(F)cc2)c1 | 65% | x | -9% | -5% | -25%
COc1ccc(CCn2c(N)c(C(=O)NCc3ccco3)c3nc4ccccc4nc32)cc1 | 15% | -25% | u | 0% | -25%
O=C(/C=C/C=C/c1ccccc1)c1ccco1 | x | -1% | -9% | 10µM* | -29%
CCOC(=O)C(C(C)=O)c1c(Br)c(O)c(O)c2c(C(=O)c3ccc(C)cc3)coc12 (centres undefined) | -7% | u | -6% | 4.5µM* | -46%
CCCn1c(N)c(C(c2ccc(OC)cc2)N2CCN(c3ccccc3)CC2)c(=O)[nH]c1=O (centres undefined) | -6% | 0% | 1% | 2µM* | 16%
Cc1[nH]c2ccccc2c1C(c1ccccn1)N1CCCC1 (centres undefined) | -9% | 0% | 6% | u | -28%
O=C(Cc1ccccc1)Nc1cccc(N2C(=O)C=CC2=O)c1 | -18% | -15% | u | 0.45µM* | -30%
CC(C)[C@H]1C(=O)N2CCC[C@H]2[C@]2(O)O[C@](NC(=O)[C@@H]3C=C4c5cccc6[nH]cc(c56)C[C@H]4N(C)C3)(C(C)C)C(=O)N12 | u | u | -13% | 7.9µM* | 116%
Cc1cc(C)n2nc(C(=O)N/N=C/c3ccc(Cl)cc3)nc2n1 | -4% | 3% | -3% | -16% | 2%
SMILES | RE007 growth inh | Giardia FBPA inh | AmpC detergent | Sm TGR block | AmpC inh no detg
O=C(CCl)Nc1cccc(Oc2cnccn2)c1 | 28% | 12% | u | 11µM* | -15%
CCS(=O)(=O)c1ncc(Cl)c(C(=O)NCc2ccc(OC)cc2)n1 | x | x | 8% | 10µM* | x
COc1ccc(CC(=O)OCCc2cc3cc(OC)c(OC)cc3c(=O)o2)cc1 | 7% | x | -6% | 7.1µM* | 40%
COc1cc(C(C[N+](=O)[O-])c2c(-c3ccccc3)cc3ccccn23)cc(OC)c1OC (centres undefined) | -22% | u | -3% | 8.9µM* | 49%
CCCSc1nnc(N2C(=O)C(O)=C(C(=O)c3ccco3)C2c2ccccc2F)s1 (centres undefined) | -6% | u | -5% | 7.1µM* | -43%
CCN1C(=O)C(=C/C=C/c2ccco2)C(=O)N(CC)C1=S | -17% | -25% | -12% | 8.9µM* | -47%
O=C(Cn1cc2c(n1)CCCC2)NCc1cccs1 | -8% | 1% | u | 0% | -6%
COc1cccc(-c2cc(=O)c3cc(NC(=O)c4ccc(N(C)C)cc4)ccc3[nH]2)c1 | 6% | -1% | 8% | -1% | -1%
Cc1occc1C(=O)NCc1cccc(CNC(=O)c2ccoc2C)c1 | -6% | 3% | -17% | 40µM* | -29%
CCn1cc(C(=O)OCC(=O)Nc2cc(Cl)ccc2C)c(=O)c2ccc(C)nc21 | x | x | 15% | 10% | x
COc1ccccc1CNC(=O)CN1C(=O)c2cccnc2Oc2ccccc21 | x | x | 11% | -8% | x
CCOc1ccc(C(=O)NCC(=O)OCC(=O)N(C)CC(=O)Nc2ccccc2CC)cc1OCC | 2% | x | x | x | x
Nc1nn(S(=O)(=O)c2cccc3nsnc23)cc1-c1ccc(Br)cc1 | -6% | -1% | u | 6% | 20µM*
COc1ccc(NC(=O)c2ccc3c(c2)S(=O)(=O)N=C2CCCCCN23)cc1S(N)(=O)=O | 11% | x | x | x | x
CC(C)C[C@H]1C(=O)N2CCCC2[C@]2(O)O[C@](NC(=O)[C@@H]3C=C4c5cccc6[nH]cc(c56)CC4N(C)C3)(C(C)C)C(=O)N12 (some centres undefined) | -8% | u | u | 10µM* | 94%
COC(=O)c1ccccc1NC(=S)NC(=O)c1ccccc1C | -3% | -10% | 40µM* | u | -59%
O=C(NCC(c1ccco1)S(=O)(=O)c1cccs1)c1ccc(F)c(F)c1 (centres undefined) | x | x | 2% | 16µM* | x
Cc1ccc(C(=O)Cc2ccccc2)c(O)c1 | -14% | x | x | x | x
N#CC(C#N)=Cc1ccc(N2CCOCC2)cc1 | 10% | -7% | 5% | 3.2µM* | -25%
